From PubChem BioAssay
Results filed as inconclusive are left out. Active and inactive are the calls of the source.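 How the source made its calls, unless noted: active means viability at or below 10% of carrier control in both of two separate runs; inconclusive means viability at or below 10% in only one of the two runs; inactive means the rest.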

Legend:
[1] = reducers of endogenous Her2 protein level, primary screen, SKBR3 breast tumor cells, AlphaScreen, ATP viability (AID 461;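 active means Her2 level under about 52% in both replicate screens, with viability over 70% of control, limit read from the data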;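 on Her2 level: lower value means less Her2 protein in the cells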;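 on viability: percent of carrier control wells set as 100% viability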); conditions: 18-24 h, measured here: SKBR3 viability, ATP luminescence, at 10 µM
[2] = biological target: Receptor tyrosine-protein kinase erbB-2 (Homo sapiens) (UniProt P04626); assay: as above; conditions: 18-24 h, at 10 µM, stronger effect = lower value
Receptor tyrosine-protein kinase erbB-2 (Homo sapiens), sequence (P04626 whole entry, looked up): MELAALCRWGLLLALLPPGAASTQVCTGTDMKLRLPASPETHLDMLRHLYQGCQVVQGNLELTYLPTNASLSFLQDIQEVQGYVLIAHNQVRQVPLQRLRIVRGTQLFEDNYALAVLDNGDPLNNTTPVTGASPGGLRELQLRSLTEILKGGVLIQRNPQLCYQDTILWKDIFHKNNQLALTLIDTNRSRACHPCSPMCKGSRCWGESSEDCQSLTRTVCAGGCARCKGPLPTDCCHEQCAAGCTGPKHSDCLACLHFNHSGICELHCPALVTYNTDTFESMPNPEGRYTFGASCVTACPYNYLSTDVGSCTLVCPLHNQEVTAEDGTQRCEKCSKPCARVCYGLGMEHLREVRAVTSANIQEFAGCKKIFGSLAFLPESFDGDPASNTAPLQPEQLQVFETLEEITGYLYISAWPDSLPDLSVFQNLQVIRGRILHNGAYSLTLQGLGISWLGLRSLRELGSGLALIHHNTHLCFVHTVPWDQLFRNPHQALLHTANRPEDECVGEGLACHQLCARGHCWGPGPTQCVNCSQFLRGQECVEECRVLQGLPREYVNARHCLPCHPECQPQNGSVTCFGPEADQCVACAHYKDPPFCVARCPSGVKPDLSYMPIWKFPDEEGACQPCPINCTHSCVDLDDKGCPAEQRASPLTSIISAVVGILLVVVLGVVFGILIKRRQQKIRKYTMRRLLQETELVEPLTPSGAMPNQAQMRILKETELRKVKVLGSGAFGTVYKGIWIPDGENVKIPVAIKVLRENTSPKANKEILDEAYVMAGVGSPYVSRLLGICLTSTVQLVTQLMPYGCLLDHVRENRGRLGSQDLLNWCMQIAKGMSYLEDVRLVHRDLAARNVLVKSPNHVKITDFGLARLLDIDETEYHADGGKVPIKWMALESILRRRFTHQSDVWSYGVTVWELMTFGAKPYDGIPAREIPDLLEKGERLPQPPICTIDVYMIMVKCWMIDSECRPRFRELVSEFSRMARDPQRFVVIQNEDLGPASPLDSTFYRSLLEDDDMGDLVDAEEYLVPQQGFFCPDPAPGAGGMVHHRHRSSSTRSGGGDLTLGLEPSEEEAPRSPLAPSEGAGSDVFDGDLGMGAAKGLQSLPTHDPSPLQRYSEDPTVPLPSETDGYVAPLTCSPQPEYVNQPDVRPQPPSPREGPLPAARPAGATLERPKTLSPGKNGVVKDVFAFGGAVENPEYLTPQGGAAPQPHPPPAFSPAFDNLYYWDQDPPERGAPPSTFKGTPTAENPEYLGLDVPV

[3] = SK-BR-3 cell growth inhibitors, pilot screen, 24 h, human (AID 572); conditions: SK-BR-3 viability, CellTiter-Glo luminescence, at 10 µM, stronger effect = lower value;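 further: compound exposure lasted between 18 and 24 h rather than exactly 24 h; 100% = carrier-treated control wells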
[4] = HUVEC growth inhibition – cell-based, human, primary screen (AID 575;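 active means viability at or below 30% in both replicate assays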;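 further: 100% = median of untreated cell wells with 0.1% DMSO on each plate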); conditions: HUVEC proliferation, CellTiter-Glo luminescence, 72 h; at 10 µM; stronger effect = lower value
[5] = growth inhibitors of H69AR lung tumor, primary screen, human, duplicate replicates (AID 580;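 active means viability at or under a set limit in both replicates, limit being median viability minus 3 SD, cut at about 48% in these data, passing the limit was not always enough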;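 further: 100% = mean luminescence of untreated wells and 0% = no signal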); conditions: H69AR lung tumor cells viability, ATP luminescence, 72 h; at 10 µM; stronger effect = lower value
[6] = reversal of MRP1-mediated doxorubicin resistance, pilot screen, H69AR cells, doxorubicin co-treatment (AID 601;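 active means viability loss from added drug above about 55%, and viability with drug at most 40%, in both replicates, limit read from the data, passing the limit was not always enough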); conditions: CellTiter-Glo, 72 h, at 10 µM; for differential viability (reversal): stronger effect = higher value
[7] = 384-well plate pilot, post-Golgi transport modulator project, inhibition of yeast transport mutant growth (AID 636; in the data active means inhibition above about 31%); conditions: absorbance 615 nm, about 18 h, stronger effect = higher value
[8] = growth suppression of yeast trafficking mutant, preliminary HTS, modulators of trafficking downstream of Golgi apparatus project, 1536-format plate, OD 615 nm (AID 637; in the data active means inhibition above about 30%); conditions: yeast transport mutant growth, absorbance 615 nm, 18 h; stronger effect = higher value
[9] = OD615 S. cerevisiae growth inhibition, permissive medium, pilot counter-assay, permissive growth control for S. cerevisiae lifespan shortening project (AID 705;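 active means growth inhibition above 25% in both replicates, a cutoff set 3 SD above the mean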); conditions: OD615, 24 h, at 10 µM, stronger effect = higher value
[10] = Restrictive medium S. cerevisiae growth inhibition, OD615, pilot screen of yeast lifespan reduction project, restrictive growth control (AID 706;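 active means growth inhibition above a set limit, 3 SD over mean compound inhibition, in both replicates, cut at about 43% in these data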;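 further: modified DeaD lifespan yeast strain shifted to restrictive glucose medium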); conditions: OD615, 48 h, at 10 µM, stronger effect = higher value
[11] = viability gain of MRP-1-high H69AR cells under doxorubicin, pilot screen, MRP-1 activator project, CellTiter-Glo, duplicate (AID 807;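 active means viability increase at or above a cutoff of the median across tested compounds plus 3 SD, cut at about 8.5% in these data, passing the limit was not always enough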;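 further: compound pretreatment 18-22 h then 72 h combined with doxorubicin; 0% = doxorubicin alone and 100% = vehicle without doxorubicin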); conditions: H69AR viability with doxorubicin, CellTiter-Glo luminescence; at 10 µM; stronger effect = higher value
[12] = growth suppression of beta-catenin knockout HCT116, pilot screen, human colon tumor cells (AID 823;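 active means cell viability at or below a set limit in both duplicate runs, the limit being the all-compound median minus 4 SD, cut at about 23% in these data, passing the limit was not always enough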;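 further: 0% = wells killed by 20 µM Hyamine and 100% = untreated DMSO cell wells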); conditions: CellTiter-Glo, 60 h, at 10 µM, stronger effect = lower value
[13] = growth suppression of PTEN-deleted HCT116, pilot screen, cell-based, HCT116 clonal line, CellTiter-Glo (AID 824;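 active means viability at or below 27.92% in each of two runs, the all-compound median minus 4 SD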;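 further: 0% = 20 µM Hyamine control and 100% = vehicle cell control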); conditions: 60 h, at 10 µM, stronger effect = lower value
[14] = inhibitors of the yeast RAM network, pilot screen, dse1pr::URA3 reporter, 5-FOA selection (AID 869;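 active means inhibition over a set limit, the all-compound mean plus 3 SD, in both replicate runs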;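 further: 0% = DMSO wells with no growth and 100% = 10 µM 1-NA-PP1 with full growth; RAM network block rescues cells from 5-FOA so hits raise OD615 growth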); conditions: S. cerevisiae dse1pr::URA3 5-FOA growth, OD615, 2 d; at 10 µM; stronger effect = higher value; strain carries analog-sensitive mutant Cbk1 kinase
[15] = RAM signaling pathway blockade in yeast – S. cerevisiae, Pdr1DBD-CYC8 efflux-inhibited sensitized strain, primary screen (AID 1298;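 active means RAM network inhibition above 8.4% in each of two replicates, 3 SD over the compound average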;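 further: 0% = DMSO untreated cells without growth and 100% = 10 µM 1-NA-PP1 full growth; higher means more yeast growth rescued from 5-FOA killing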); conditions: S. cerevisiae cbk1-as DSE1-URA3 strain, 5-FOA growth OD615, 2 d; at 50 µM; stronger effect = higher value
[16] = H69AR cells + 2 uM doxorubicin, measured here: viability with 2 uM doxorubicin, stronger effect = lower value
[17] = H69AR cells, compound alone cytotoxicity

Compound	viability [1]	Her2 level [2]	viability [3]	viability [4]	viability [5]	differential viability (reversal) ([6]; H69AR cells + 2 uM doxorubicin)	viability [6, 16]	viability [6, 17]	inhibition [7]	inhibition [8]	growth inhibition [9]	growth inhibition [10]	viability increase [11]	viability [12]	viability [13]	inhibition [14]	RAM network inhibition [15]
CCC(CC)C(=O)NCCc1cc2ccc(C)cc2[nH]c1=O	99%	95% (inactive)	99% (inactive)	85.2% (inactive)	87.6% (inactive)	-5.36% (inactive)	92.9%	87.6%	-4.8% (inactive)	4.67% (inactive)	1.09% (inactive)	0.345% (inactive)	-2.76% (inactive)	102% (inactive)	97.4% (inactive)	0.02% (inactive)	4.75% (inactive)
c1nc(NCC2CCCO2)c2[nH]cnc2n1 (stereo not given)	83.5%	91.5% (inactive)	83.5% (inactive)	93.4% (inactive)	91.1% (inactive)	7.82% (inactive)	83.3%	91.1%	-1.84% (inactive)	4% (inactive)	-10% (inactive)	-5.46% (inactive)	0.98% (inactive)	100% (inactive)	99.7% (inactive)	1.3% (inactive)	1.7% (inactive)
CCOC(=O)C1=C(C)N(C)C(=O)NC1c1cccc(O)c1 (stereo not given)	102%	85% (inactive)	102% (inactive)	90.1% (inactive)	86.9% (inactive)	-13.7% (inactive)	101%	86.9%	-0.9% (inactive)	-6.5% (inactive)	-6.63% (inactive)	4.03% (inactive)	-0.55% (inactive)	99.2% (inactive)	95.9% (inactive)	-0.435% (inactive)	-0.57% (inactive)
COc1ccc(N2CCN(CCNC(=O)CCS(=O)(=O)c3cccc4nsnc34)CC2)cc1	90%	97% (inactive)	90% (inactive)	99.9% (inactive)	103% (inactive)	11.1% (inactive)	91.6%	103%	-6.58% (inactive)	-0.16% (inactive)	0.45% (inactive)	4.11% (inactive)	-1.51% (inactive)	98.5% (inactive)	95.2% (inactive)	0.835% (inactive)	5.62% (inactive)
CCOc1ccc(NC(=O)CCN2CCN(c3ccccc3)CC2)cc1	94.5%	104% (inactive)	94.5% (inactive)	95.3% (inactive)	82.5% (inactive)	4% (inactive)	78.5%	82.5%	-0.9% (inactive)	3.17% (inactive)	4.18% (inactive)	-17.7% (inactive)	-3.89% (inactive)	90.4% (inactive)	80.4% (inactive)	0.545% (inactive)	3.81% (inactive)
COc1cccc(C2C3=C(N=C4SCC(=O)N42)c2ccccc2CC3)c1OC (stereo not given)	103%	115% (inactive)	103% (inactive)	65.7% (inactive)	98.2% (inactive)	19.8% (inactive)	78.4%	98.2%	-1.69% (inactive)	-6.83% (inactive)	-15.1% (inactive)	-9.8% (inactive)	-1.55% (inactive)	65.8% (inactive)	68.5% (inactive)	0.915% (inactive)	5.99% (inactive)
CCCCOCCCNC(=O)c1ccc(NC(C)=O)cc1	108%	133% (inactive)	108% (inactive)	86.3% (inactive)	96.6% (inactive)	10% (inactive)	86.6%	96.6%	1.04% (inactive)	-10.7% (inactive)	-9.19% (inactive)	-26.5% (inactive)	0.09% (inactive)	104% (inactive)	97.4% (inactive)	1.42% (inactive)	-0.63% (inactive)
CCOC(=O)c1oc2c(CN3CCN(C)CC3)c(O)ccc2c(=O)c1-c1ccccc1OC	94%	110% (inactive)	94% (inactive)	99.5% (inactive)	93.1% (inactive)	-0.225% (inactive)	93.3%	93.1%	0% (inactive)	0.5% (inactive)	-13% (inactive)	-15.5% (inactive)	-1.3% (inactive)	103% (inactive)	94% (inactive)	3.98% (inactive)	1.2% (inactive)
CC(C)(O)C#Cc1ccc(C(=O)N2CCN(C(=O)c3ccco3)CC2)cc1	102%	88% (inactive)	102% (inactive)	108% (inactive)	96.9% (inactive)	8.95% (inactive)	87.9%	96.9%	-3.87% (inactive)	2.74% (inactive)	-17.3% (inactive)	-11.2% (inactive)	-0.62% (inactive)	92.4% (inactive)	99.8% (inactive)	0.66% (inactive)	2.19% (inactive)
CCCCCn1c(=O)[nH]c2cc(C(=O)NCCN3CCOCC3)ccc2c1=O	99.5%	88% (inactive)	99.5% (inactive)	114% (inactive)	105% (inactive)	16.1% (inactive)	88.5%	105%	-7.03% (inactive)	0.33% (inactive)	-26.4% (inactive)	-10.6% (inactive)	-0.3% (inactive)	92.5% (inactive)	87.9% (inactive)	1.83% (inactive)	5.23% (inactive)
COc1ccc(-c2nc(CSCC(=O)NCc3ccc4c(c3)OCO4)c(C)o2)cc1OC	98%	108% (inactive)	98% (inactive)	92.9% (inactive)	84.9% (inactive)	-7.12% (inactive)	92%	84.9%	-4% (inactive)	1.5% (inactive)	-13.4% (inactive)	-12.2% (inactive)	-3.57% (inactive)	84.7% (inactive)	74.1% (inactive)	0.57% (inactive)	6.3% (inactive)
c1ccc2c(c1)nc(NC1CCCCC1)c1nncn12	98.5%	109% (inactive)	98.5% (inactive)	86.6% (inactive)	90.8% (inactive)	19.9% (inactive)	70.9%	90.8%	-5% (inactive)	-1.17% (inactive)	-8.94% (inactive)	-7.48% (inactive)	-6.65% (inactive)	89.9% (inactive)	83.3% (inactive)	0.325% (inactive)	2.5% (inactive)
CC(C(=O)N1CC2(C)CC1CC(C)(C)C2)N1C(=O)c2ccccc2C1=O (stereo not given)	84%	101% (inactive)	84% (inactive)	101% (inactive)	98.1% (inactive)	16.8% (inactive)	81.3%	98.1%	-7.07% (inactive)	0.32% (inactive)	-13.3% (inactive)	-0.265% (inactive)	-3.98% (inactive)	82.1% (inactive)	83.5% (inactive)	0.545% (inactive)	4.35% (inactive)
CC(=O)c1sc(NC(=O)C2COc3ccccc3O2)nc1C (stereo not given)	102%	97.5% (inactive)	102% (inactive)	80.7% (inactive)	89.2% (inactive)	11.4% (inactive)	77.8%	89.2%	4.1% (inactive)	3.5% (inactive)	-8.75% (inactive)	-3.37% (inactive)	-1.12% (inactive)	99.4% (inactive)	99% (inactive)	0.05% (inactive)	-0.31% (inactive)
O=C(Nc1ccc(CN2CCOCC2)cc1)c1cc2ccccn2n1	100%	103% (inactive)	100% (inactive)	94.4% (inactive)	94.7% (inactive)	-0.47% (inactive)	95.2%	94.7%	0.38% (inactive)	2.5% (inactive)	-4.72% (inactive)	7.87% (inactive)	2.39% (inactive)	100% (inactive)	95% (inactive)	0.65% (inactive)	1.45% (inactive)
CC(C)c1nnc(NC(=O)c2ccc(N3C(=O)CCC3=O)cc2)s1	91.5%	89.5% (inactive)	91.5% (inactive)	100% (inactive)	92.5% (inactive)	-1.78% (inactive)	94.3%	92.5%	-3.33% (inactive)	-0.67% (inactive)	-2.77% (inactive)	-18.5% (inactive)	-4.79% (inactive)	101% (inactive)	95.3% (inactive)	1.46% (inactive)	3.77% (inactive)
CCOC(=O)c1cccc(NC2c3ccccc3C(=O)N2Cc2ccco2)c1 (stereo not given)	98.5%	98% (inactive)	98.5% (inactive)	76.2% (inactive)	82.1% (inactive)	-6.29% (inactive)	88.4%	82.1%	-3.6% (inactive)	-0.83% (inactive)	2.55% (inactive)	1.38% (inactive)	-5.15% (inactive)	64.7% (inactive)	74.6% (inactive)	2.4% (inactive)	8.31% (inactive)
O=C1c2ccccc2C(Nc2ccc(F)c(Cl)c2)N1Cc1ccco1 (stereo not given)	92%	99% (inactive)	92% (inactive)	58.4% (inactive)	74% (inactive)	-0.96% (inactive)	75%	74%	-1.6% (inactive)	3.83% (inactive)	-5.7% (inactive)	-1.3% (inactive)	-4.57% (inactive)	72.8% (inactive)	77.1% (inactive)	1.6% (inactive)	7.74% (inactive)
CCOc1cc(C2CC(=O)N3CN(C4CCCCC4)CSC3=C2C#N)ccc1O (stereo not given)	85%	108% (inactive)	85% (inactive)	113% (inactive)	87.3% (inactive)	-13.7% (inactive)	101%	87.3%	1.92% (inactive)	2% (inactive)	41.6% (active)	76% (active)	-4.1% (inactive)	105% (inactive)	95.1% (inactive)	0.17% (inactive)	2.85% (inactive)
CC(c1ccccc1)n1cnc2ccccc21 (stereo not given)	82%	104% (inactive)	82% (inactive)	93.4% (inactive)	93.5% (inactive)	0.135% (inactive)	93.3%	93.5%	-1.15% (inactive)	0.33% (inactive)	-3.42% (inactive)	0.48% (inactive)	-1.05% (inactive)	103% (inactive)	95.2% (inactive)	-0.115% (inactive)	0.83% (inactive)
